Source: PubChem (National Center for Advancing Translational Sciences (NCATS))
In the library only some 6% were active in any assay of this set; here they are far more common.
D1 antagonist: antagonists of human D1 dopamine receptor; HEK293 TREx D1 cells, calcium flux, dopamine EC80; active compounds read low; 360,000 compounds, 3.2% hits; P21728; activity change, negative = inhibition, % at 10 µM; AID 504652; in the data active = activity change below about -30%
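Tetracycline-induced HEK293 T-REx cells with force-coupled D1 receptor were loaded with a no-wash calcium dye. Compound was added after a 10 s baseline and read kinetically for 180 s; EC80 dopamine was then added and calcium flux followed another 180 s.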
D1 potentiator: potentiators of human D1 dopamine receptor; 360,000 compounds, 0.036% hits; HEK293 TREx D1 cells, calcium flux, dopamine EC20 potentiation; P21728; potentiation, % at 10 µM; in the data active = potentiation above about 30%
Chronic BCR inh: chronic active BCR signaling inhibition; ABC-DLBCL IkBa-CBG/CBR reporter, luminescence ratio, 4 h; Potency, µM (doses to about 46.1 µM), usual class: inhibitors; 340,000 compounds, 0.05% hits; AID 493014; active = well fitted inhibition curve with a large enough effect in the signal ratio, with a control signal flat, not every such curve was filed as active; inconclusive = small, poorly fitted or top-dose-only effect, or effect the other way, or a change in a side signal; the % refers to the signal ratio
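Concentration-response series (up to 46 uM) were applied to TMD8 dual-reporter cells for 4 h at 37C with doxycycline. Green/red ratio, after filter-overlap correction, defined %Activity; red signal alone was normalised to basal cells and zero luminescence.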
DRD3 agonist: D3 dopamine receptor (human) agonism. D3R DiscoveRx beta-arrestin cells, luminescence, 90 min. max activation, %. 410,000 compounds, 0.58% hits; in the data active = max activation above about 30%
Target sequence (P35462 whole entry, looked up): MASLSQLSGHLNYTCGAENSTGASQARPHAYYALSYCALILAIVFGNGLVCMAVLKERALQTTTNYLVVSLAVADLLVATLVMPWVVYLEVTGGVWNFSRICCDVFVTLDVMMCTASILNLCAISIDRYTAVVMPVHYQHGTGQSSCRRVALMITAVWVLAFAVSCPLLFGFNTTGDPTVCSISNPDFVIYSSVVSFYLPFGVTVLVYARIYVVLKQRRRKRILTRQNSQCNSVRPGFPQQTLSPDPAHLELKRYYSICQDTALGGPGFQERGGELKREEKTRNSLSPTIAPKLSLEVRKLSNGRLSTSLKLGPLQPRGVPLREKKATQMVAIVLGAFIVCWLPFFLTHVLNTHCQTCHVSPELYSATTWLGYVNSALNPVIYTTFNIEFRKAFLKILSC
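Agonist-mode cell screen: cells plated at 1500/well and incubated overnight at 37 °C, then exposed to library compounds for 90 min at 37 °C. Detection reagent was added for 30–60 min at room temperature, and luminescence was read.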
D3 antag: D3 dopamine receptor (human) antagonism; D3R cells, DiscoveRx beta-arrestin luminescence, antagonist mode; active compounds read low; max response, negative = inhibition, %; 360,000 compounds, 2.5% hits; AID 652054; in the data active = max response below about -50%; inconclusive = no clear call, values can overlap the other calls
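Cells expressing the human receptor were seeded at 1500 cells/well, incubated overnight at 37 degrees C in 5% CO2, then exposed to library compounds with dopamine controls for 90 minutes at 37 degrees C before luminescent detection.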
D1 agonist: activates the human D1 dopamine receptor; activation, % at 2 µM; HEK293 T-REx D1 cells, calcium flux, agonist mode; 360,000 compounds, 1% hits; AID 504660; in the data active = activation above about 30%
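Agonism was scored from calcium flux recorded over 180 s (1 read/s) after pintool compound addition, following a 10-cycle baseline. Cells were inducible force-coupled HEK293 TREx D1, plated overnight at 30 C and loaded with no-wash calcium dye.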
Of the large screens only hits and unclear results are named; the others gave an inactive call.

COP(=S)(OC)Oc1ccc(S(N)(=O)=O)cc1	none (no result: D1 antagonist, D1 potentiator, Chronic BCR inh, D3 antag, D1 agonist)
COc1ccc2c3c1O[C@H]1[C@H](O)CC[C@H]4[C@@H](C2)N(C)CC[C@@]341	none (no result: D1 antagonist, D1 potentiator, Chronic BCR inh, D3 antag, D1 agonist)
CC1(C)[C@H](C=C(Cl)Cl)[C@H]1C(=O)OCc1c(F)c(F)cc(F)c1F	none (no result: D1 antagonist, D1 potentiator, Chronic BCR inh, D3 antag, D1 agonist)
NC(=O)CC(NC(=O)Cc1cccc2ccccc12)c1ccc(N2CCc3ccccc3C2)c([N+](=O)[O-])c1 (stereo not given)	Chronic BCR inh inconclusive
Cc1ccc(N2C(=O)NC(=O)/C(=C\c3cn(CC(=O)O)c4ccccc34)C2=O)cc1	none
NC(=O)CSc1nnc([C@@H](N)Cc2c[nH]c3ccccc23)o1	D1 antagonist -44, Chronic BCR inh inconclusive
CC(=O)[C@H]1CC[C@H]2[C@@H]3CC[C@H]4C[C@](C)(O)CC[C@]4(C)[C@H]3CC[C@]12C	none (no result: D1 antagonist, D1 potentiator, Chronic BCR inh, D3 antag, D1 agonist)
NC1(c2ccccc2)CCCCC1	none (no result: D1 antagonist, D1 potentiator, Chronic BCR inh, D3 antag, D1 agonist)
O=C(CCCN1CCC(n2c(=O)[nH]c3ccccc32)CC1)c1ccc(F)cc1	D1 antagonist -44, D3 antag -103
CCN(CC)c1ccc(/C=C2\C(=O)NC(=O)N(Cc3ccco3)C2=O)cc1	D1 antagonist -46
Clc1ccc(OCc2cnc(Cl)s2)cc1	Chronic BCR inh inconclusive
COc1cc(NC(=O)c2cccc(C)c2)ccc1NC(=O)c1cc2ccccc2o1	Chronic BCR inh inconclusive
O=c1[nH]c(=O)n(-c2cccc3ccccc23)c(O)c1C=NCc1ccc2c(c1)OCO2	Chronic BCR inh inconclusive, D3 antag -63
O=C(O)Cn1cc(/C=C2\C(=O)NC(=O)N(Cc3ccco3)C2=O)c2ccccc21	D3 antag -64
CCN(CC)c1ccc(/C=N/NC(=O)c2ccoc2C)c(O)c1	Chronic BCR inh inconclusive
O=C(O)Cn1cc(/C=C2\C(=O)NC(=O)N(c3ccc(Br)cc3)C2=O)c2ccccc21	D1 antagonist -31, Chronic BCR inh inconclusive
CN1C(CC(O)c2ccccc2)CCCC1CC(O)c1ccccc1 (stereo not given)	D1 antagonist -45
COC(=O)C1=C(C(=O)OC)C2OC1c1cc3ccccc3cc12	D3 antag -58 (no result: D1 antagonist, D1 potentiator, Chronic BCR inh, D1 agonist)
COc1cccc(CN2CC=C(c3ccc(F)cc3)CC2)c1	Chronic BCR inh inconclusive, D3 antag -77
CCc1ccc(CNCCc2c[nH]c3ccccc23)cc1	Chronic BCR inh inconclusive, D3 antag inconclusive
CCN1C(=O)NC(=O)/C(=C\c2cn(CC(=O)O)c3ccccc23)C1=O	none (no result: DRD3 agonist, D3 antag)
COc1ccc(OC)c(-n2c(O)c(C=NCc3ccc4c(c3)OCO4)c(=O)[nH]c2=O)c1	none
COc1ccc(CCNCc2ccc(Br)cc2)cc1OC	D3 antag -60, D1 agonist 43
O=C1NC(=O)N(Cc2ccccc2)C(=O)/C1=C\c1ccco1	D1 antagonist -32
CN(C)CCCNCC(=O)Nc1ccc(Cl)cc1C(=O)c1ccccc1	none
COCCCNC(=O)c1c(NC(=O)c2ccccc2Cl)n(Cc2ccccc2)c2nc3ccccc3nc12	D3 antag inconclusive, D1 agonist 40
Cc1cc2c(C(F)(F)F)cc(=O)oc2c2c1NCCC2	D1 agonist 113
CN1C2CCC1CC(OC(=O)c1ccc(Cl)cc1)C2 (stereo not given)	D3 antag inconclusive
N#CC1c2ccccc2-n2nncc2CN1Cc1cc(Cl)cc(Cl)c1 (stereo not given)	D3 antag -109 (no result: D1 antagonist, D1 potentiator, Chronic BCR inh, D1 agonist)
O=c1cc(C(F)(F)F)c2cc3c4c(c2o1)CCCN4CCC3	D1 antagonist -65, D1 agonist 330
O=c1oc2cccnc2n1CCS(=O)(=O)c1ccc(F)cc1	Chronic BCR inh inconclusive
COc1ccc(OCC(=O)N2CCN(Cc3cccc(OC)c3OC)CC2)cc1	none (no result: Chronic BCR inh, D3 antag)
CCN(CC)CCNCC(=O)Nc1ccc(Cl)cc1C(=O)c1ccccc1	D1 antagonist -38, D3 antag -56
CCOC(=O)NC(O)C(Cl)(Cl)Cl (stereo not given)	none (no result: D1 antagonist, D1 potentiator, Chronic BCR inh, D3 antag, D1 agonist)
CCc1ccccc1N1C(=O)/C(=C/c2ccc(N3CCN(C)CC3)o2)C(=O)NC1=S	Chronic BCR inh inconclusive, D1 agonist 71
CNC(=O)Oc1ccc2c(c1)C(=O)c1ccccc1CO2	Chronic BCR inh inconclusive
